Measured values from PubChem BioAssay (EPA / NIEHS).
Where “and” joins values, the source holds several entries; their conditions need not be identical. Identical values can stand only once. The source holds several records for some structures; these can differ, active in one and inactive in another. Calls of active or inactive are those of the source. How the source made its calls: active means hit-call score of the fitted dose curve at least 0.9, where 1 is the maximum; inactive means score below 0.9.

Tests used:
[1] = APR_HepG2_NuclearSize_72hr: Apredica 72-hour HepG2 Assay for Nuclear Size (AID 2282925); conditions: high-content imaging, actives raise or lower the signal
Procedure, shortened: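 Read-out: nuclear diameter from Hoechst 33342 images (ArrayScan, 20x, six fields/well), via cell-cycle image analysis. HepG2 were dosed 0.39–200 uM for 72 hr in 0.5% DMSO. Bidirectional fit relative to DMSO.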

[2] = ATG_CRE_CIS: Attagene CIS-FACTORIAL HepG2 Assay for human cAMP Responsive Element (CRE) binding protein 3 (AID 2282926); conditions: HepG2 CRE cis-reporter, Attagene multiplexed mRNA; actives raise or lower the signal
Procedure, shortened: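 Capillary electrophoresis of 6-FAM-labelled, HpaI-digested PCR products quantified reporter transcripts. These came from HepG2 transiently transfected with cis-element reporters and exposed to test chemicals for 24 hours, with DMSO defining baseline activity.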

[3] = molecular target: CCAAT/enhancer-binding protein beta (Homo sapiens) (UniProt P17676); experiment: ATG_C_EBP_CIS: Attagene CIS-FACTORIAL HepG2 Assay for human CCAAT/Enhancer Binding Protein (C/EBP) beta (AID 2282927); conditions: HepG2 Attagene cis-factorial transcription factor reporter; actives raise or lower the signal
Chain of CCAAT/enhancer-binding protein beta (Homo sapiens) (P17676 whole entry, looked up): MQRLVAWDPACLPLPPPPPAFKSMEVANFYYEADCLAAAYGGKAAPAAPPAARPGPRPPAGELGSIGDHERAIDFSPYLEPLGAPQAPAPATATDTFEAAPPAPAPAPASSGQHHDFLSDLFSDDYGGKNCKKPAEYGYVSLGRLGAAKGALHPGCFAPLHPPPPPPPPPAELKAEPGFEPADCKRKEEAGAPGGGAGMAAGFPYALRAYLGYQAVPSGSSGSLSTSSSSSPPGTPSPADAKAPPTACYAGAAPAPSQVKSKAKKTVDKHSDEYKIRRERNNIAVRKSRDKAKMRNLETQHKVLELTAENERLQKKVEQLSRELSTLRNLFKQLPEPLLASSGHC
Procedure, shortened: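 HepG2, transient MRTU transfection, 24 h treatment. RT-PCR plus CE fluorescence; DMSO negative control, bidirectional fit.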

[4] = ATG_CMV_CIS: Attagene CIS-FACTORIAL HepG2 Assay for human CMV (Internal Marker) (AID 2282928); conditions: HepG2 CMV promoter reporter, transcription factor profiling; actives raise or lower the signal;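 further: endpoint acts as a background internal control marker rather than a target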
Procedure, shortened: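 Reporter transcripts from transfected HepG2 cells are isolated after 24 h of chemical dosing, reverse-transcribed and amplified. Fragments labeled with 6-FAM are cut with HpaI and quantified by capillary electrophoresis; DMSO defines baseline.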

[5] = ATG_DR4_LXR_CIS: Attagene CIS-FACTORIAL HepG2 Assay for human Liver X Receptor (LXR), DR4 submotif (AID 2282929); conditions: HepG2 Attagene DR4 cis-reporter, mRNA transcription; actives raise or lower the signal
Procedure, shortened: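 Total RNA from 24 h-treated, MRTU-transfected HepG2 cells underwent reverse transcription, PCR, fluorescent primer extension and restriction digestion before capillary electrophoresis. Both increases and decreases in reporter signal were fitted against DMSO.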

[6] = molecular target: Aryl hydrocarbon receptor (Homo sapiens) (UniProt P35869); experiment: ATG_Ahr_CIS: Attagene CIS-FACTORIAL HepG2 Assay for human Aryl Hydrocarbon Receptor (Ahr) (AID 2282930); conditions: HepG2 AhR cis-factorial reporter transcription; actives raise or lower the signal
Chain of Aryl hydrocarbon receptor (Homo sapiens) (P35869 whole entry, looked up): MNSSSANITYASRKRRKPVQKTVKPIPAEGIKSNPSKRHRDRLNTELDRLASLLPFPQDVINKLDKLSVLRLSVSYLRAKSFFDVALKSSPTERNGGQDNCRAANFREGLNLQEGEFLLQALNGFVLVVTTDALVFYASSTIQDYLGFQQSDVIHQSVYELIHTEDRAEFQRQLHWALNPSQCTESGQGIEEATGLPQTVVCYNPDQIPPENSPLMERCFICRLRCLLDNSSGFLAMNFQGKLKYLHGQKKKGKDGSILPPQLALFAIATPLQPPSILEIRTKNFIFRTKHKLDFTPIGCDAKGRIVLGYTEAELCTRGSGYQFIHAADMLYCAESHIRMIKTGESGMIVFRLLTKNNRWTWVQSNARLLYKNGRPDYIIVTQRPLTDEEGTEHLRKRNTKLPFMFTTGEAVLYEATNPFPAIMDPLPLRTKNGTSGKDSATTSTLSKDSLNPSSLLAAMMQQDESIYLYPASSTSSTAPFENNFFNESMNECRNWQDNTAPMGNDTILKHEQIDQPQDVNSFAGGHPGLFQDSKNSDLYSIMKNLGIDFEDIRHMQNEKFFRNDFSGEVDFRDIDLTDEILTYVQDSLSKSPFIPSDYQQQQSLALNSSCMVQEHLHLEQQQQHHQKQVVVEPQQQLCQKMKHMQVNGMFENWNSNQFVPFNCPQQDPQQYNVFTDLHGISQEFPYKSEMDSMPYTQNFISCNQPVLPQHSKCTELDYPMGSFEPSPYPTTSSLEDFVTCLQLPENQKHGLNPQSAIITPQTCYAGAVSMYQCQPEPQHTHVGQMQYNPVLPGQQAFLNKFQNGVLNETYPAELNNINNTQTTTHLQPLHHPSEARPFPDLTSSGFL
Procedure, shortened: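 Endogenous factor activity is tracked through cis-promoter reporter units transfected into HepG2 cells. Transcript levels at 24 h are read by fluorescent RT-PCR and capillary electrophoresis, with activity in either direction scored relative to DMSO.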

[7] = ATG_AP_1_CIS: Attagene CIS-FACTORIAL HepG2 Assay for human Activator Protein 1 (AP-1) (AID 2282931); conditions: HepG2 Attagene cis-factorial AP-1 reporter mRNA; actives raise or lower the signal
Procedure, shortened: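 HepG2, transient cis-reporter transfection; 24 h; readout RT-PCR/CE fluorescence; DMSO baseline, gain and loss fitted.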

[8] = ATG_BRE_CIS: Attagene CIS-FACTORIAL HepG2 Assay for human Bone Morphogenetic Protein (BMP) Response Element (BRE) (AID 2282933); conditions: HepG2 BMP response element reporter, Attagene transcription factor profiling; actives raise or lower the signal
Procedure, shortened: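 HepG2 cells transiently transfected with multiplexed cis-element reporter units were dosed with chemical for 24 h. Reporter mRNA was measured by RT-PCR with fluorescent labelling, HpaI digestion and capillary electrophoresis; bidirectional fitting relative to DMSO.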

[9] = ATG_AP_2_CIS: Attagene CIS-FACTORIAL HepG2 Assay for human Activator Protein 2 (AP-2) (AID 2282932); conditions: HepG2 AP-2 cis-reporter, Attagene transcription factor profiling; actives raise or lower the signal
Procedure, shortened: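 Read-out: fluorescent reporter mRNA via RT-PCR and capillary electrophoresis, 24 h post-dose in transiently transfected HepG2. Endogenous factors drive cis-promoter reporters; gain or loss of signal fitted bidirectionally against DMSO.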

[10] = molecular target: Retinoic acid receptor alpha (Homo sapiens) (UniProt P10276); experiment: ATG_DR5_RAR_CIS: Attagene CIS-FACTORIAL HepG2 Assay for human Retinoic Acid Receptor Alpha (RARE), DR5 submotif (AID 2282934); conditions: HepG2 Attagene cis-factorial RARE DR5 reporter, mRNA; actives raise or lower the signal;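 on AC50: reporter responds to endogenous RAR alpha beta and gamma in HepG2 not RARA alone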
Chain of Retinoic acid receptor alpha (Homo sapiens) (P10276 whole entry, looked up): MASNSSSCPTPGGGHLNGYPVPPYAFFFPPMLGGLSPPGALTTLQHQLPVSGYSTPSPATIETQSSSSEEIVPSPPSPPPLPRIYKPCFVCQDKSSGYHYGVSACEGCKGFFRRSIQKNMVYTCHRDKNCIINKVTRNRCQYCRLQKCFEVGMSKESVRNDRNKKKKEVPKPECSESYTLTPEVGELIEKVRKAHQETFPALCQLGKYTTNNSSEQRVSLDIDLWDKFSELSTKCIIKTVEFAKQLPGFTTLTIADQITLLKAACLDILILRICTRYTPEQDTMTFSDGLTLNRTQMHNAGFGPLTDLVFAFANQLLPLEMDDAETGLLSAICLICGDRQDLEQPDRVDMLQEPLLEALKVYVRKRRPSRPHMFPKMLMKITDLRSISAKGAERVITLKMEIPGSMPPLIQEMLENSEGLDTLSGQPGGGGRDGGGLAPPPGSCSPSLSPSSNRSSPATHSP
Procedure, shortened: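 After 24 h of chemical exposure, transiently transfected HepG2 cells were lysed for total RNA; the DR5-regulated reporter transcript was quantified via RT-PCR and capillary electrophoresis, with activity fitted bidirectionally against DMSO.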

Measured: AC50

COC(=O)c1ccc(I)cc1S(=O)(=O)NC(=O)Nc1nc(C)nc(OC)n1
not listed: [9] | [10]
inactive: all other assays above

COc1nc(C)nc(NC(=O)NS(=O)(=O)c2ccccc2OCCCl)n1
inactive: [2] | [3] | [4] | [5] | [6] | [7] | [9] | [10]
active: [5] 9.13 µM

CCN(Cc1c(F)cccc1Cl)c1c([N+](=O)[O-])cc(C(F)(F)F)cc1[N+](=O)[O-]
active: [4] 10.6 µM | [5] 8.45 µM | [7] 28.9 µM | [10] 1.8 µM
not listed: [8]
inactive: all other assays above

OB(O)O
not listed: [8]
inactive: all other assays above

C[C@]12C[C@H](O)[C@H]3[C@@H](CCC4=CC(=O)CC[C@@]43C)[C@@H]1CC[C@@H]2C(=O)CO
not listed: [9]
inactive: all other assays above

O=C(c1ccccc1)C1CCCCC1
inactive: [2] | [3] | [4] | [5] | [6] | [7] | [9] | [8] | [10]
active: [6] 17.2 µM

CSC(=O)c1cccc2nnsc12
not listed: [9]
inactive: all other assays above

c1ccc(Nc2ccccc2)cc1
not listed: [8]
inactive: all other assays above

O=C(O)c1ccccc1
inactive: [2] | [3] | [4] | [5] | [6] | [7]

CN(C)C(=O)Nc1ccc(Cl)c(Cl)c1
active: [4] 79.1 µM | [7] 27.7 µM
inactive: [2] | [3] | [4] | [5] | [7] | [9] | [10]

CCCN(CCC)C(=O)SCC
not listed: [8] | [9] | [10]
inactive: all other assays above

COC(=O)c1ccccc1S(=O)(=O)NC(=O)Nc1nc(OC(F)F)cc(OC(F)F)n1
not listed: [8] | [9]
inactive: all other assays above

CC(C)(c1ccc(O)cc1)c1ccc(O)cc1
inactive: [2] | [3] | [4] | [5] | [6] | [7] | [8] | [10]
active: [2] 64.3 µM and 25.5 µM and 22.7 µM | [3] 33.4 µM | [4] 50 µM [middle of 6 runs] | [6] 26.9 µM and 49.5 µM and 23.6 µM | [8] 155 µM

C#CCOC(=O)[C@@H](C)Oc1ccc(Oc2ncc(Cl)cc2F)cc1
not listed: [8] | [9]
inactive: all other assays above

Cc1nn(C)c(Oc2ccccc2)c1C=NOCc1ccc(C(=O)OC(C)(C)C)cc1
inactive: [1] | [5] | [6]
active: [2] 40.5 nM | [3] 0.0505 µM | [4] 0.0218 µM | [7] 0.0252 µM | [10] 0.0303 µM

CCCCOC(=O)[C@@H](C)Oc1ccc(Oc2ccc(C(F)(F)F)cn2)cc1
not listed: [9]
inactive: all other assays above

CCC(C)OC(=O)N1CCCCC1CCO (stereo unspecified)
inactive: all assays above

CCOC(=O)c1ccc(O)cc1
active: [3] 100 µM
inactive: [2] | [3] | [4] | [5] | [6] | [7] | [9] | [10]

N#CSCSc1nc2ccccc2s1
inactive: [2] | [3] | [4] | [5] | [6] | [7] | [10]
active: [2] 18200 nM | [4] 2.95 µM | [5] 3.05 µM | [7] 3.02 µM

CC(=O)[C@H]1CC[C@H]2[C@@H]3CCC4=CC(=O)CC[C@]4(C)[C@H]3CC[C@]12C
active: [3] 115 µM | [4] 160 µM | [5] 8.67 µM | [6] 100 µM | [7] 33.4 µM and 170 µM
inactive: [1] | [2] | [3] | [4] | [5] | [6] | [7] | [9] | [10]

CC(=O)S[C@@H]1CC2=CC(=O)CC[C@]2(C)[C@H]2CC[C@@]3(C)[C@@H](CC[C@@]34CCC(=O)O4)[C@H]12
inactive: [2] | [3] | [4] | [5] | [6] | [7]
active: [2] 25.5 µM and 17.9 µM and 3.75 µM | [4] 26.1 µM and 3.77 µM and 12.1 µM | [5] 10.6 µM and 12.5 µM and 11.8 µM

S=C(S)NCCNC(=S)S.[Mn+2].[S-]C([S-])=NCCN=C([S-])[S-].[Zn+2]
active: [2] 10.1 µM and 9.92 µM | [4] 231 nM and 1.21 µM and 343 nM | [5] 8.2 µM and 50 µM and 67.7 µM | [6] 20.7 µM [middle of 4 runs] | [7] 20.7 µM [middle of 4 runs] | [9] 4.93 µM
inactive: [2] | [3] | [4] | [5] | [6] | [7] | [9]

CC(C)CCCCCCc1ccc(O)cc1
inactive: [1] | [2] | [3] | [4] | [5] | [6] | [7] | [8] | [10]
active: [2] 17.3 µM and 16.4 µM | [3] 18.1 µM and 15.4 µM | [4] 13.1 µM and 17.4 µM | [5] 15.9 µM and 21 µM and 16.6 µM | [6] 21 µM | [7] 17 µM | [8] 20.7 µM | [10] 11.1 µM

COC(=O)c1cccc(C)c1S(=O)(=O)NC(=O)Nc1nc(OCC(F)(F)F)nc(N(C)C)n1
not listed: [9]
inactive: all other assays above

CCOC(=O)C(C)Oc1ccc(Oc2nc3ccc(Cl)cc3o2)cc1 (stereo unspecified)
not listed: [8]
inactive: all other assays above

c1ccc2[nH]c(-c3cscn3)nc2c1
inactive: [1] | [2] | [3] | [4] | [5] | [7] | [9] | [8] | [10]
active: [5] 32.1 µM
